8 molecules from PubChem BioAssay (Tox21) can be followed below.

A short description of assay [1]: Nuclear factor erythroid 2-related factor 2/antioxidant responsive element (Nrf2/ARE) small molecule agonists: qHTS cell viability counter screen in human keratinocytes (AID 1919968; active means well fitted curve in the direction sought with a large enough effect in the repeat runs; an effect the other way counts as inactive or inconclusive; further: nearly all actives have a fitted effect of over 55% in size). In short, it runs like this:
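Stably transfected HaCaT (KeratinoSens), 1,500/well. Test agents in DMSO were applied for 23 h, 37 C/5% CO2. CellTiter-Fluor was incubated 1 h before the fluorescence read.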

A short description of assay [2]: Nuclear factor erythroid 2-related factor 2/antioxidant responsive element (Nrf2/ARE) small molecule agonists: luciferase reporter gene qHTS assay in human keratinocytes (AID 1919969; further: nearly all actives have a fitted effect of over 35% in size; further: potency means the concentration at half of the fitted maximal effect). (In a reporter assay the amount or activity of a reporter protein is the signal.)
In assay [3] the target is Gonadotropin-releasing hormone receptor (Homo sapiens) (UniProt P30968). Nature of the assay: Human gonadotropin-releasing hormone receptor (GnRHR) small molecule agonists, calcium flux assay in GnRHR-HEK293 cells (AID 1920063). Further: nearly all actives have a fitted effect of over 35% in size. The method in brief: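 Stable human GnRHR HEK293 line. 18 h plating, then calcium dye for 1 h at 37 C. Agonist-mode compound addition from DMSO stocks; fluorescence monitored 3 min.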
(In general: Calcium flux is commonly read through the fluorescence of an indicator in the cells.)

For assay [4], the target named is KiSS-1 receptor (Homo sapiens) (UniProt Q969F8). As to the kind of experiment: Human kisspeptin (KISS1R) small molecule agonists, calcium flux assay in KISS1R-HEK293 cells (AID 1920064; active means well fitted curve in the direction sought with a large enough effect in the repeat runs; an effect the other way counts as inactive or inconclusive). In short, it runs like this: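 After overnight (18 h) culture at 37 C/5% CO2, human KISS1R-HEK293 cells received calcium dye for 1 h, then test compound; emission at 540 nm (excitation 480 nm) was tracked for 3 min.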

A short description of assay [5]: G protein-coupled receptor (GPCR) small molecule agonists, calcium flux assay: HEK293 wild type cell line counter screen (AID 1920065). The method in brief: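 Following 18 h incubation at 37 C/5% CO2, plates got calcium dye for 1 h; compounds, ATP or DMSO were then pinned in and fluorescence followed kinetically (480/540 nm).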
A short description of assay [6]: p53 small molecule agonists, cell-based qHTS assay with human liver microsomes (AID 1963577).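 Further: p53 response element beta-lactamase reporter cells with liver microsomes plus NADPH.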 In short, it runs like this:
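Metabolically competent format: test substances, human liver microsomes and NADPH (both 0.5 mg/mL final) incubated with p53RE-bla cells 16 h at 37 C. Beta-lactamase reporter signal then quantified by fluorescence.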

Assay [7] in a line: p53 small molecule agonists, cell-based qHTS assay with rat liver microsomes (AID 1963578). In short, it runs like this:
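Each plate received p53RE-bla cells, then compound, then rat liver microsomes and NADPH (both 0.5 mg/mL final). Plates were held 16 h at 37 C, and beta-lactamase activity was detected with LiveBLAzer over 2 h.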

A short description of assay [8]: p53 small molecule agonists, cell-based qHTS assay with human liver microsomes: qHTS cell viability counter screen (AID 1963579). Further: nearly all actives have a fitted effect of over 45% in size. In short, it runs like this:
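Tox21 library compounds, delivered from DMSO stocks, were tested on p53RE-bla cells together with 0.5 mg/mL human liver microsomes and 0.5 mg/mL NADPH (final) over 16 h at 37 C; CellTiter-Glo luminescence served as the cytotoxicity measure.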

Assay [9] can be described thus: p53 small molecule agonists, cell-based qHTS assay with rat liver microsomes: qHTS cell viability counter screen (AID 1963580). Further: nearly all actives have a fitted effect of over 45% in size. The method in brief:
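After the beta-lactamase ratio was read, CellTiter-Glo was added to the same wells and luminescence measured at 30 min; cells had been treated 16 h at 37 C with compounds, rat liver microsomes and NADPH (0.5 mg/mL final each).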
A general note: qHTS replaces the single test concentration by a dilution series.

Assay [10] is described as follows: p53 small molecule agonists, cell-based qHTS assay: qHTS cell viability counter screen (AID 1963581). Further: nearly all actives have a fitted effect of over 45% in size. The method in brief: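 qHTS counter screen: 16 h compound exposure at 37 C of p53RE-bla HCT-116 cells (4,000 per well, seeded 5 h prior), cell viability by ATP luminescence.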
Assay [11] in a line: p53 small molecule agonists, cell-based qHTS assay (AID 1963582; active means well fitted activation curve with a large enough effect in the signal ratio in the repeat runs, not every such curve was filed as active; the % refers to the signal ratio). In short, it runs like this: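 Measured: fluorescence from cleaved LiveBLAzer substrate. System: p53RE-bla cells, 16 h compound treatment at 37 C, 2 h substrate step at room temperature.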
The target in assay [12] is 5-hydroxytryptamine receptor 2A (Homo sapiens) (UniProt P28223). As to the kind of experiment: 5-hydroxytryptamine receptor 2A (HTR2A) small molecule agonists, cell-based qHTS assay (AID 1963587). Further: nearly all actives have a fitted effect of over 30% in size. In short, it runs like this: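 CHO cells stably expressing human HTR2A, plated 18 h, loaded with calcium dye 1 h at 37 C. Agonist mode: compounds added and intracellular calcium fluorescence recorded kinetically for 2 min at 1 sec intervals.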

The nature of assay [13]: cAMP Responsive Elements (CRE) small molecule antagonists, cell-based qHTS assay (AID 1963591; active means well fitted inhibition curve with a large enough effect in the signal ratio in the repeat runs, not every such curve was filed as active; the % refers to the signal ratio). The method in brief:
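Reporter line CRE-bla HEK 293T in dialyzed-FBS DMEM; cells preincubated 18 h, treated 3 h with compound plus NKH477 (0.25 uM final); LiveBLAzer FRET, 2 h RT.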

The target of assay [14] is Beta-2 adrenergic receptor (Homo sapiens) (UniProt P07550). Nature of the assay: Adrenergic beta2 receptor (ADRB2) small molecule antagonists, cell-based qHTS assay (AID 1963592). Further: series mostly up to about 92 µM; nearly all actives have a fitted effect of over 50% in size. The method in brief: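 Assay format: CHO-ADRB2 cells, 18-20hr seeding at 37C/5% CO2, then compound plus 1nM isoproterenol agonist mix for 0.5hr RT. Homogeneous time-resolved fluorescence cAMP detection after 1hr, expressed as 665/615 nm ratio.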

The target is the same in assay [15]. As to the kind of experiment: Adrenergic beta2 receptor (ADRB2) small molecule agonists, cell-based qHTS assay (AID 1963593).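 Further: CHO cells stably overexpressing human ADRB2.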 In short, it runs like this:
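CHO cells stably over-expressing ADRB2 were plated overnight at 37C, then dosed with compounds plus a stimulation mix containing 100uM IBMX and 25uM Ro-20-1724 for 0.5hr at room temperature. cAMP was measured by HTRF competition, 1hr.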

Assay [16] deals with D(2) dopamine receptor (Homo sapiens) (UniProt P14416). As to the kind of experiment: Dopamine D2 receptor (DRD2) small molecule agonists, cell-based qHTS assay (AID 1963594). Further: nearly all actives have a fitted effect of over 35% in size. The method in brief: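 HEK293 cells stably expressing human DRD2, pre-treated with PDE inhibitor Ro20-1724 (0.1 mM final) and compound 10 min at room temperature, then stimulated with NKH477 (200nM […]) for 30 min. cAMP read by HTRF (665/620 nm).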

The target is the same in assay [17]. Nature of the assay: Dopamine D2 receptor (DRD2) small molecule antagonists, cell-based qHTS assay (AID 1963595; active means well fitted inhibition curve with a large enough effect in the signal ratio in the repeat runs, with a control signal flat; the % refers to the signal ratio; further: potency means the concentration at half of the fitted maximal effect). The method in brief:
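HTRF cAMP read-out at 665 and 620 nm emission (340 nm excitation). Antagonist mode: compounds were tested against 12 nM quinpirole in DRD2-HEK293 cells, with 200 nM NKH477 raising cAMP and 0.1 mM Ro20-1724 blocking its breakdown.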

Assay [18] in a line: cAMP Responsive Elements (CRE) small molecule agonists, cell-based qHTS assay (AID 1963590). In short, it runs like this:
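Test agents in DMSO were incubated 3 h at 37 C/5% CO2 with CRE-bla HEK 293T cells seeded 18 h earlier; LiveBLAzer B/G FRET substrate was added and read after 2 h at room temperature.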

In assay [19] the target is Muscarinic acetylcholine receptor M1 (Homo sapiens) (UniProt P11229). As to the kind of experiment: Cholinergic receptor muscarinic 1 (CHRM1) small molecule antagonists, cell-based qHTS assay (AID 1963588). Further: nearly all actives have a fitted effect of over 40% in size. In short, it runs like this: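 Compounds were tested at 15 concentrations in three independent runs. Dye-loaded CHRM1-CHO cells were exposed 5 min at room temperature before stimulation by acetylcholine added at 50nM. Intracellular calcium was read kinetically on FDSS for 3 min.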

Molecules are shown by their SMILES. Several values for one entry are separate records, joined by “and”; a condition that tells them apart may be missing. Equal values may be shown once. Inconclusive results are not listed. More than one record can exist for a structure, and the calls need not agree. Activity calls are given as the source filed them. Unless noted, the call rests on the fitted dose curve.

KiSS-1 receptor (Homo sapiens), sequence (Q969F8 whole entry, looked up): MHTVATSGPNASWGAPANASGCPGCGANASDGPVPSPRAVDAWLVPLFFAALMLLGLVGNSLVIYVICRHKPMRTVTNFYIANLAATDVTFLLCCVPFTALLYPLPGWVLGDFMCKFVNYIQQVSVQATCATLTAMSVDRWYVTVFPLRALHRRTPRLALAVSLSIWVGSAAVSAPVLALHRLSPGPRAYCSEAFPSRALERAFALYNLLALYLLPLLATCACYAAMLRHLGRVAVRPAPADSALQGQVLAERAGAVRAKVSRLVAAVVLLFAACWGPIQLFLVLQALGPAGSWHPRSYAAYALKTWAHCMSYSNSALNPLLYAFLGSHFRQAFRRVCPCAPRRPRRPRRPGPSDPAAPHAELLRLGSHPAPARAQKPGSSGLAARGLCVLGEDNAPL
Beta-2 adrenergic receptor (Homo sapiens), sequence (P07550 whole entry, looked up): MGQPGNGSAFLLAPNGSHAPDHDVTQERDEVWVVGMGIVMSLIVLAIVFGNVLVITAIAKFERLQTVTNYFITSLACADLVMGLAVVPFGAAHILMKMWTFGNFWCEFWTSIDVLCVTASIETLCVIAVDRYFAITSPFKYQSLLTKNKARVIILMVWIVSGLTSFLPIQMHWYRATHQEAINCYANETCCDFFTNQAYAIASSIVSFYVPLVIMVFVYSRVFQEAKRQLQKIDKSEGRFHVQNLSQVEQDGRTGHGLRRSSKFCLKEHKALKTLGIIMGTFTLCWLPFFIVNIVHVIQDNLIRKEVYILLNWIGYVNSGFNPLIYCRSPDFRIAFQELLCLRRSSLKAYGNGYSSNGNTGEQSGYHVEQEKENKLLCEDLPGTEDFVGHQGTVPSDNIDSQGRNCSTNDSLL
D(2) dopamine receptor (Homo sapiens), sequence (P14416 whole entry, looked up): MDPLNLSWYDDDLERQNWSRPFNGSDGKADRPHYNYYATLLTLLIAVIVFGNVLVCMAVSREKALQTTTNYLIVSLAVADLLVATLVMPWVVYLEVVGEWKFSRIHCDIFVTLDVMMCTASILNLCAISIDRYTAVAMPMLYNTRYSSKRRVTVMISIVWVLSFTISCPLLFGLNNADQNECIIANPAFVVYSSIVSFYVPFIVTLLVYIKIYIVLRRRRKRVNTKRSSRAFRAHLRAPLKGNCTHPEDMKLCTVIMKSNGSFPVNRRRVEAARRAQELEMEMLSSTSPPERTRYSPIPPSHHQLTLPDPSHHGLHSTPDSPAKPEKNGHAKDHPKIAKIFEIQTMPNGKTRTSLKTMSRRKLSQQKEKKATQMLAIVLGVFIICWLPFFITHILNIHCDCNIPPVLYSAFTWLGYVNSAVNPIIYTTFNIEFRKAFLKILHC
Gonadotropin-releasing hormone receptor (Homo sapiens), sequence (P30968 whole entry, looked up): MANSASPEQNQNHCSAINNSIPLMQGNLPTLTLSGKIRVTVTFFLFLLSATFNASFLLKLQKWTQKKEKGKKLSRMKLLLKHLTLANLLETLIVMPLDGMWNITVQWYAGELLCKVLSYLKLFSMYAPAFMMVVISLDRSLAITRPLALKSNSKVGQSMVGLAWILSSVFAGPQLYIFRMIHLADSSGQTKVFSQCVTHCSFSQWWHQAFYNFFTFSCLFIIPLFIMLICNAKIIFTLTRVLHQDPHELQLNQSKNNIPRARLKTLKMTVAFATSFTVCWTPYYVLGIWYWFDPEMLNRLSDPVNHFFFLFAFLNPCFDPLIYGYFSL
5-hydroxytryptamine receptor 2A (Homo sapiens), sequence (P28223 whole entry, looked up): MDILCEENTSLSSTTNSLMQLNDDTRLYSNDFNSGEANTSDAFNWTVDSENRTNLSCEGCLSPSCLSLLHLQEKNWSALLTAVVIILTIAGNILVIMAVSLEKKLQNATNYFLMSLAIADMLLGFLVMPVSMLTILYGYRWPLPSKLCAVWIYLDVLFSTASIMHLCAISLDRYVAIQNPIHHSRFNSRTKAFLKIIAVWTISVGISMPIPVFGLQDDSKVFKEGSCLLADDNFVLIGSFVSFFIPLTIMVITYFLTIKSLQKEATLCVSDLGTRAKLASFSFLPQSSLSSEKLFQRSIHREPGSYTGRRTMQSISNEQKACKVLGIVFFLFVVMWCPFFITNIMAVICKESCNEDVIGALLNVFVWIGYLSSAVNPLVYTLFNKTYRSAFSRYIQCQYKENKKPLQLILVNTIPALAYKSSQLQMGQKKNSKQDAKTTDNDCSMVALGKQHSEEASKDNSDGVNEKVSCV
Muscarinic acetylcholine receptor M1 (Homo sapiens), sequence (P11229 whole entry, looked up): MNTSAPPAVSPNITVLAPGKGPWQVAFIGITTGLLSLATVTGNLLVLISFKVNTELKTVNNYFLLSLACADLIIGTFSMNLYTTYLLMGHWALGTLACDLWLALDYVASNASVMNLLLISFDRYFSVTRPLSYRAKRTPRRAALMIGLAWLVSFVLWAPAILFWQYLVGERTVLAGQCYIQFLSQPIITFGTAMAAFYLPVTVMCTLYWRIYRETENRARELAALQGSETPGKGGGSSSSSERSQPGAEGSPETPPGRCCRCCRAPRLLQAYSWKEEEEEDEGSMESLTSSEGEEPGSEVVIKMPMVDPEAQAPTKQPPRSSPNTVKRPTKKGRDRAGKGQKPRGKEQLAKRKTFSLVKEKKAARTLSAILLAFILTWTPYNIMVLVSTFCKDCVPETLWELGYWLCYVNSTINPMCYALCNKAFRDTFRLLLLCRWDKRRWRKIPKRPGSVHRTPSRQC

As for `CCCCCCCCCCO`, the Potency entry in [1], in assay [2], in assay [3], in assay [4], in [5] and in assay [6] was “inactive” in each case. The Potency result in [7], in [8], in assay [9], in [10], in [11] and in [12] was “inactive” each time. The Potency result in [13], in assay [14], in assay [15], in assay [16] and in assay [17] was “inactive” throughout.

Take `NNCCc1ccccc1`: the Potency entry in [1], in assay [3], in assay [4], in assay [5], in [6] and in [7] was “inactive” in each case. The Potency result in assay [8], in assay [9], in assay [10], in [11], in [18] and in [13] was “inactive” throughout. The Potency result in [14], in assay [15], in assay [16] and in assay [17] was “inactive” in each case. Further, the Potency in [2] is 3.87 µM (active) and 8.41 µM (active).

Take `NC(=O)c1cccnc1`: the Potency entry in [1], in [2], in assay [3], in assay [4], in [5] and in assay [6] was “inactive” in each case. For the same molecule, the Potency entry in assay [7], in [8], in assay [9], in assay [10], in assay [11] and in assay [18] was “inactive” throughout. In addition, the Potency result in [13], in [14], in assay [15], in assay [16] and in assay [17] was “inactive” each time.

Regarding `CCCCC(CC)CO` (centres undefined), the Potency entry in [1], in [2], in assay [3], in [4], in assay [5] and in assay [6] was “inactive” each time. Further, the Potency entry in assay [7], in assay [8], in assay [9], in assay [10], in assay [11] and in [19] was “inactive” in each case. For the same molecule, the Potency entry in assay [18], in assay [13], in [14], in [15], in [16] and in assay [17] was “inactive” throughout.

On to `O=C1CCC(N2C(=O)c3ccccc3C2=O)C(=O)N1` (centres undefined), for which the Potency entry in [1], in [2], in assay [3], in assay [4], in assay [5] and in [6] was “inactive” throughout. The Potency result in [7], in [8], in assay [9], in assay [10], in assay [11] and in assay [18] was “inactive” each time. In addition, the Potency entry in assay [13] and in assay [14] was “inactive” each time.

As to `CCc1cccc2c3c([nH]c12)C(CC)(CC(=O)O)OCC3` (centres undefined), the Potency result in [1], in [2], in assay [3], in assay [4], in [5] and in assay [6] was “inactive” each time. Moreover, the Potency entry in assay [7], in [8], in [9], in assay [10], in assay [11] and in assay [18] was “inactive” in each case. Also, the Potency result in assay [13], in [14], in [15] and in assay [16] was “inactive” throughout. In assay [17], the Potency result is “inactive and 23.7 µM (active)”.

For the molecule `O=C1O[C@H]([C@H](O)CO)C(O)=C1O`, the Potency entry in assay [1], in assay [2], in [3], in assay [4], in [5] and in assay [6] was “inactive” each time. In addition, the Potency result in assay [7], in assay [8], in assay [9], in [10], in assay [11] and in assay [18] was “inactive” each time. Also, the Potency result in assay [13], in assay [14], in assay [15], in assay [16] and in [17] was “inactive” in each case.

For `CN(N=O)C(=O)N[C@@H]1[C@@H](O)[C@H](O)[C@@H](CO)O[C@@H]1O`, the Potency result in [1], in assay [2], in assay [3], in [4], in assay [5] and in assay [6] was “inactive” each time. Moreover, the Potency result in assay [7], in [8], in assay [9], in assay [10], in [11] and in [18] was “inactive” each time. Besides, the Potency result in assay [13], in [14], in [15], in [16] and in assay [17] was “inactive” throughout.
